Paper PMC11006913
Residue numbers refer to the chain shown, from its start.

Key:
Experiment in all cases: PBM; 200 nM protein, PBS
Conditions in all cases: dsDNA, one strand shown
[1] = target: T1, SIX6 (Homo sapiens, UniProt O95475 114-200, T165P)
T1 sequence: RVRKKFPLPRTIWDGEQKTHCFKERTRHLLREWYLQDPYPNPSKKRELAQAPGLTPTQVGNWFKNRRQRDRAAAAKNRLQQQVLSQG

[2] = target: PITX2 (Homo sapiens, UniProt Q99697 72-157)
[3] = target: T2, NKX2-4 (Homo sapiens, UniProt Q9H2Z4 175-261, P217L)
T2 sequence: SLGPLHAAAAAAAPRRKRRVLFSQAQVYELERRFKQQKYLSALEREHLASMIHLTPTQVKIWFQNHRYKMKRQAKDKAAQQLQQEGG

[4] = target: T3, NKX2-4 (Homo sapiens, UniProt Q9H2Z4 175-261, T231S)
T3 sequence: T2 sequence with L43P, T57S

[5] = target: T4, NKX2-4 (Homo sapiens, UniProt Q9H2Z4 175-261)
T4 sequence: T2 sequence with L43P

[6] = target: T5, NKX2-4 (Homo sapiens, UniProt Q9H2Z4 175-261, R246Q)
T5 sequence: T2 sequence with L43P, R72Q

[7] = target: T6, NKX2-6 (Homo sapiens, UniProt A6NCS4 118-204, R150C)
T6 sequence: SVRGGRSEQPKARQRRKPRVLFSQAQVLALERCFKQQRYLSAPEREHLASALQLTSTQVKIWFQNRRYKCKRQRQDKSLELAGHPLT

[8] = target: CRX (Homo sapiens, UniProt O43186 26-111)
[9] = target: CRX (Homo sapiens, UniProt O43186 26-111, E42D)
Chain of CRX (Homo sapiens, UniProt O43186 26-111, E42D) (O43186 26-111 E42D): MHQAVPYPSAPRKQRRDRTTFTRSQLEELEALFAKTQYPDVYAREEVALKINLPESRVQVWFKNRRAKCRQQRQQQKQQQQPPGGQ

Chain of CRX (Homo sapiens, UniProt O43186 26-111) (O43186 26-111): as the sequence (O43186 26-111 E42D) above, with D17E counted along it

CCAGGTCC
binding signal [1]: 8.71 upbm affinity estimate (log intensity, higher = more binding, comparable within an allelic series)

AATTAATC
binding signal [2]: 12.4 upbm affinity estimate (log intensity, higher = more binding, comparable within an allelic series)

CCCCGGCG
binding signal [3]: 9.5 upbm affinity estimate (log intensity, higher = more binding, comparable within an allelic series) | binding signal [4]: 9.48 upbm affinity estimate (log intensity, higher = more binding, comparable within an allelic series) | binding signal [5]: 9.57 upbm affinity estimate (log intensity, higher = more binding, comparable within an allelic series) | binding signal [6]: 9.55 upbm affinity estimate (log intensity, higher = more binding, comparable within an allelic series)

GGCAGGCC
binding signal [7]: 9.24 upbm affinity estimate (log intensity, higher = more binding, comparable within an allelic series)

ATTAATGC
binding signal [8]: 11.9 upbm affinity estimate (log intensity, higher = more binding, comparable within an allelic series) | binding signal [9]: 11.7 upbm affinity estimate (log intensity, higher = more binding, comparable within an allelic series)
